Inconclusive results are not listed. The source made the active and inactive calls. Calls follow the shape of the dose curve; as a rule, active = well fitted inhibition curve with a large enough effect; inconclusive = small, poorly fitted or top-dose-only effect; inactive = no such curve, though single readings can be large or run the other way.
Test system: zebrafish Abcb4 (ABCB1 homolog)
Experiment: qHTS for characterization and localization of zebrafish homologs of the human ABCB1 multidrug transporter: ABCB4 transfected cells
Conditions: CellTiter-Glo viability luminescence, 72 h; series mostly up to 46.1 µM; activity change, negative = inhibition: at the top concentration
Source text: The zebrafish has emerged as a potential model to study the blood-brain barrier (BBB) given its similarities with mammalian systems. However, little information has been available with regard to homologous ATP-binding cassette transporters expressed at the zebrafish BBB. Two transporters that are highly expressed at the human BBB are P-glycoprotein (P-gp, encoded by the ABCB1 gene) and ABCG2 (encoded by the ABCG2 gene). In this study, we focus on characterization of P-gp homologs in the zebrafish, which has two genes that are homologous to human ABCB1 - abcb4 and abcb5. We generated stably-transfected cell lines to determine their substrate specificities. […] Zebrafish abcb4 also colocalized with claudin 5 expression in brain endothelial cells.
A high-throughput screen was performed as previously described on empty vector transfected cells, P-gp-overexpressing MDR-19 cells and cells transfected with full-length zebrafish abcb4 (ZF Abcb4) or abcb5 (ZF Abcb5). Briefly, cells were plated into 1536-well plates at a density of 500 cells/well in 5 uL media. P-gp substrate compounds (approximately 90) selected from our previous study were then added at varying concentrations using a 1536-head pin tool (Kalypsis, San Diego, CA) and plates were incubated at 37C in 5% CO2 for 72 h. CellTiter-Glo reagent (Promega) was dispensed into the wells, incubated for 5 min and luminescence was read on a ViewLux instrument (Perkin-Elmer).
Cytotoxic compounds were defined as those that yielded a curve class of -1.1, -1.2, -2.1, -2.2, -2.3, or -2.4, a maximum response of >50% and an AC50 of < 10 uM. All compounds from screening analysis were tested in Vector (empty vector control), MDR-19 (P-gp overexpressing), zebrafish abcb4 (ZF Abcb4) and abcb5 (ZF Abcb5) expression cell lines.
1. Tobie D Lee, Olivia W Lee, Kyle R Brimacombe, Lu Chen, Rajarshi Guha, Sabrina Lusvarghi, Bethilehem G Tebase, Carleen Klumpp-Thomas, Robert W Robey, Suresh V Ambudkar, Min Shen, Michael M Gottesman, Matthew D Hall. A High-Throughput Screen of a Library of Therapeutics Identifies Cytotoxic Substrates of P-glycoprotein. Mol Pharmacol. 2019, Nov;96(5):629-640.

Row | Compound | Potency | activity change, negative = inhibition
1 | CN(C)c1ccc(C(=C2C=CC(=[N+](C)C)C=C2)c2ccc(N(C)C)cc2)cc1 | 13200 nM (active) | –
2 | O=C(NC1CCNCC1)c1[nH]ncc1NC(=O)c1c(Cl)cccc1Cl | – | 0% (inactive)
3 | CC(C)C[C@H](NC(=O)[C@@H](NC(=O)c1cccc(-c2ccccc2)n1)[C@@H](C)O)B(O)O | 662 nM (active) | –
4 | CCS(=O)(=O)c1cccc(-c2cc(C(=O)NC3CCN(C)CC3)c(C)c3[nH]c4ncc(C)cc4c23)c1 | – | 0.87% (inactive)
5 | CCc1c(O)cc(O)c(C(=O)c2ccc(OCCN3CCOCC3)c(OC)c2)c1CC(=O)N(CCOC)CCOC | – | -0.0218% (inactive)
6 | Cc1cc(N)c2ccccc2[n+]1CCCCCCCCCC[n+]1c(C)cc(N)c2ccccc21 | – | 3.65% (inactive)
7 | Cc1nc(Nc2n[nH]c3c2CN(C(=O)N[C@H](CN(C)C)c2ccccc2)C3(C)C)c2sccc2n1 | – | -30.3% (inactive)
8 | CC(C)C[C@H](NC(=O)[C@H](CCc1ccccc1)NC(=O)CN1CCOCC1)C(=O)N[C@@H](Cc1ccccc1)C(=O)N[C@@H](CC(C)C)C(=O)[C@@]1(C)CO1 | 2350 nM (active) | –
9 | CC[n+]1c(-c2ccccc2)c2cc(N)ccc2c2ccc(N)cc21 | – | -14% (inactive)
10 | C[C@@H]1O[C@@H](O[C@H]2[C@@H](OC(=O)[C@]34CCC(C)(C)CC3C3=CCC5[C@@]6(C)C[C@H](O)[C@H](O[C@@H]7O[C@H](CO)[C@@H](O)[C@H](O)[C@H]7O[C@@H]7OC[C@@H](O)[C@H](O)[C@H]7O)[C@@](C)(C(=O)O)C6CC[C@@]5(C)[C@]3(C)CC4)OC[C@H](O)[C@@H]2O)[C@H](O)[C@H](O)[C@H]1O[C@@H]1OC[C@@H](O)[C@H](O)[C@H]1O (stereo partly specified) | – | -5.3% [at 8.96 µM] (inactive)
11 | COc1cc2c(NC3CCN(C(C)C)CC3)nc(N3CCCN(C)CC3)nc2cc1OCCCN1CCCC1 | – | -9.68% (inactive)
